# Sampled rows, rich in hits. Any-hit rate of the full collection: about 11%.
# Pf growth 96h = P. falciparum growth inhibition at 96 hour, primary screen for plastid delayed-death inhibitors. P. falciparum luciferase reporter growth, 96 h. Potency, µM (series often up to 28.7 µM), for the others: at the highest dose activity change, negative = inhibition, hits mostly inhibitors. hit rate 6.9% among 320,000; also: % is scaled to controls: 0 for no effect and ±100 for the full control effect
#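 Erythrocytes infected with luciferase-expressing P. falciparum were dispensed at 2% hematocrit and 0.05% parasitemia (final), then incubated with compounds 96 hours at 37 C in 5% CO2. Luminescence after detection reagent addition reported growth.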
# Pf growth 48h = P. falciparum growth inhibition at 48 hours (one generation). Potency, µM (titrated, usually from 28.7 µM), for inactives: top-dose activity change, negative = inhibition, hits mostly inhibitors. P. falciparum luciferase growth in erythrocytes, 48 h. AID 504832. hit rate 5.9% among 310,000; also: % is scaled to controls: 0 for no effect and ±100 for the full control effect
#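 In quantitative HTS format, infected erythrocytes bearing luciferase-reporter parasites were treated for a single generation at 37 C. Luminescence after adding detection reagent served as the growth measure.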
# Sm TGR block = S. mansoni TGR enzyme inhibition; Q962Y6; purified TGR, DTNB reduction, TNB absorbance 405 nm; Potency, µM (series often up to 114 µM), inactives show at the highest dose activity change, negative = inhibition, usual class: inhibitors; hit rate 3% among 360,000; AID 485364; also: % is scaled to controls: 0 for no effect and ±100 for the full control effect; nearly all actives have a fitted effect of over 60% in size
#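 TGR 20 nM + NADPH 100 uM (dispensed conc.), cpd preinc 15 min RT; start with NADPH (500 uM addition) then DTNB (15 mM addition). Kinetic TNB absorbance, 405 nm filter. Four-parameter Hill fit across titration.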
# NS1 inh = influenza NS1 inhibition; Potency, µM (top dose mostly 46.1 µM), for inactives: at the top dose activity, positive = more growth; hit rate 0.4% among 270,000; calls by dose curve; also: actives are rising curves; nearly all actives have a fitted effect of over 50% in size
#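 S. cerevisiae expressing influenza A NS1, grown in glucose, washed, then diluted 1:100 into pH 6.0 -URA galactose medium with 23 nl compound. Growth recovery read as OD600; NS1-free strain serves as control.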
# AMA1-RON2 inh = disrupts binding of P. falciparum AMA1 to RON2. AlphaScreen AMA1-biotinylated RON2 peptide binding. Potency, µM (top dose mostly 58.2 µM), inactives show at the top dose activity change, negative = inhibition, actives largely listed as inhibitors. hit rate 0.2% among 360,000;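 also: 0% = vehicle wells and -100% = peptide control; nearly all actives have a fitted effect of over 45% in size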
#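 AMA1 (3D7) with his tag at 25 nM final met compounds first, then biotinylated RON2 peptide at 25 nM; detection used donor plus acceptor beads, 10 µg/mL apiece, read by AlphaScreen after 30 min at room temperature.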
# * hit, by the source's call; ? = inconclusive; . = no result shown; [ ] = dose if it differs, or a comment. Unless noted, calls follow the shape of the dose curve; as a rule, active = well fitted curve in the direction sought with a large enough effect; inconclusive = small, poorly fitted or top-dose-only effect, or another doubt; inactive = no such curve, though single readings can be large; an effect the other way counts as inactive or inconclusive. Potency is read from the fitted curve at half-maximal effect.
SMILES,Pf growth 96h,Pf growth 48h,Sm TGR block,NS1 inh,AMA1-RON2 inh
O=C(NCCOc1ccccc1)C1Nc2ccc(OC(F)(F)F)cc2C2C=CCC12 (centres undefined),.,.,.,.,4.7%
Cc1ccc(C2=NN(C(=O)c3ccccc3F)C(c3ccccc3F)C2)cc1 (centres undefined),-42.5%,4.15µM*,10.1%,6.0%,-7.9%
COn1c(-c2ccc(Cl)cc2)nc2ncccc21,61.9%,59.5%,1.3%,-7.2%,3.7%
COc1ccc(OC)c2[nH]c(=O)c(CCNC(=O)c3ccc(Br)o3)cc12,.,11.7µM*,-0.5%,-20.9%,-3.0%
O=C(NCC(c1ccco1)N1CCCC1)c1cc2cc(Cl)ccc2o1 (centres undefined),9.28µM*,?,-22.3%,.,-6.5%[11.6 µM]
Cc1cc2cc(CCNC(=O)c3ccc(S(=O)(=O)N4CCCC4)cc3)c(=O)[nH]c2cc1C,?,9.28µM*,-0.6%,19.4%,-1.9%
COCCNC(=O)COC(=O)c1ccc(OCC(=O)Nc2ccccc2OC)c(OC)c1,13.5%,206.5%,6.6%,1.4%,0.0%
S=C(Nc1ccc(Oc2ccccc2)cc1)NC1CCCCCC1,17.1%,-2.5%,-1.1%,-25.3%,-0.8%[11.6 µM]
CCn1c2ccccc2c2cc(CN3CCN(C(=O)c4ccco4)CC3)ccc21,8.28µM*,?,1.1%,14.6%,?
CCc1nnc(NC(=O)c2cccc(C(=O)Nc3nnc(CC)s3)n2)s1,9.28µM*,-5.3%,-4.7%,-102.0%,65.1%
C/C(=N/NC(=O)c1ccc(Br)s1)c1cccnc1,7.38µM*,39.0%,1.7%,-8.4%,33.1%
CCOC(=O)c1ccc(NC(=O)c2noc3c2CCCC3)cc1,.,.,4.5%,.,.
CCOc1ccc(NC(=O)COc2ccc(C(=O)NCC3CCCO3)cc2OC)cc1 (centres undefined),?,?,-25.7%,.,5.4%[11.6 µM]
c1ccc(Cn2cnc3ccccc32)cc1,8.28µM*,0.7%,1.2%,4.0%,0.8%
CC[C@H](NC(C)C)[C@H](O)c1ccc(O)c2[nH]c(=O)ccc12,0.239µM*,-27.3%,.,.,.
CCOC(=O)CC1CCCCN1C(=O)CCCn1nnnc1CN1CCC(C)CC1 (centres undefined),?,?,-18.1%,-8.8%,-1.2%
O=P(c1ccccc1)(c1ccccc1)C(O)c1ccccn1 (centres undefined),25.2%,22.0%,-6.5%,-2.1%,97.4%
Cc1nnc(SCC(=O)Nc2ccc3c(c2)OCCO3)n1N,.,14.7%,2.0%,-6.2%,-16.9%
Cc1ccccc1Nc1cc(=O)oc2ccccc12,13.1µM*,.,-5.1%,-46.8%,12.8%
CC(=O)N1CCN(C(=O)CCc2cc(C(C)(C)C)c(O)c(C(C)(C)C)c2)CC1,13.1µM*,?,2.3%,12.8%,-4.7%
CC1(c2nnnn2Cc2ccccc2)CCC(=O)N1C1CC1 (centres undefined),.,.,.,.,17.1%
OC(COCc1ccc(Cl)cc1)CN1CCc2ccccc2C1 (centres undefined),?,5.6%,-3.5%,-9.7%,-4.7%
C/C(=N\NC(=O)c1ccc(Cl)cc1)c1ccc(Br)s1,2.62µM*,7.38µM*,13.3%,-19.3%,8.9%
CCC(=O)N1CCN(CCN=CC2=C(O)CC(C)(C)CC2=O)CC1,.,-13.5%,44.7µM*,0.4%,49.8%
Cc1cccc(NC(=O)[C@@H](NC(=O)N2C[C@H]3C[C@@H](C2)c2cccc(=O)n2C3)C(C)C)c1,5.22µM*,17.7%,-10.1%,22.1%,-0.5%
SMILES,Pf growth 96h,Pf growth 48h,Sm TGR block,NS1 inh,AMA1-RON2 inh
Cc1onc(-c2ccccc2)c1C(=O)N1CCCSC1=Nc1ccccc1,?,2.94µM*,-3.4%,-35.8%,0.0%
Cc1ccc(NC(=O)c2ccc(S(=O)(=O)N3CCOCC3)cc2)cc1,-17.0%,-18.2%,2.2%,2.3%,-12.7%
COC(=O)c1c(C)[nH]c(C(=O)C(C)OC(=O)c2cnc(C)cn2)c1C (centres undefined),?,7.9%,-10.1%,.,9.8%[11.6 µM]
C#CCOCCOCCOCCNc1nc(N2CCN(C(=O)CCCCCCCCCCNC(=O)[C@H](CCCCN)n3cc(C[C@@H](C)CC)nn3)CC2)nc(N2CCN(C(=O)CCCCCCCCCCNC(=O)[C@H](CCCN=C(N)N)n3cc(C[C@@H](C)CC)nn3)CC2)n1,3.29µM*,3.29µM*,?,.,?
Fc1ccc(CSc2nnc(Cc3sc(-c4ccccc4)nc3-c3ccccc3)o2)cc1,11.7µM*,.,-5.1%,4.4%,0.5%
CC1(C)Oc2ccc3ccc(=O)oc3c2/C(=C/NNC(N)=O)C1=O,25.4%,-2.9%,1.3%,7.8%,109.3%
Cc1cc(C(=O)N/N=C2\CC(=O)c3ccccc32)c(C)n1-c1ccc(F)cc1,2.33µM*,4.65µM*,35.5µM*,11.6%,86.2%
Cc1cccc(C(=O)NCC(=O)N2CCOCC2)c1,14.0%,-9.8%,-0.2%,9.9%,1.6%
Cc1ccc(O)c(C(=O)c2cnc3onc(-c4ccc(F)cc4)c3c2)c1,2.33µM*,3.29µM*,5.3%,-0.4%,-9.2%
COc1ccc(CCNC(=O)C2=C(C)C(=O)OC23CCCCC3)c(OC)c1OC,.,.,0.0%,.,.
COc1ccc(-c2nnc(N3CCCCC3)c3ccccc23)cc1,?,?,-10.0%,9.9%,-4.5%
CC(C)Sc1cc(N2CCCC2)nc(-c2ccc(F)cc2)n1,?,13.1µM*,5.4%,0.5%,9.0%
CCCS(=O)(=O)Nc1ccc(N2CCCCC2)c(S(=O)(=O)Nc2ccccc2OC)c1,13.1µM*,10.4µM*,3.8%,.,-27.2%
COc1ccc(C(CNC(=O)c2ccc(S(=O)(=O)N(C)C)cc2)N2CCCC2)cc1 (centres undefined),?,10.4µM*,-14.9%,12.8%,-14.1%
Cc1ccc(S(=O)(=O)N(C)Cc2ccc(-c3nnc4n3CCC4)cc2)cc1,10.7%,10.4µM*,7.1%,-11.7%,3.5%
Cc1ccc(CNC(=O)CN(C)S(=O)(=O)c2ccc(F)cc2)cc1,.,.,.,.,-5.0%
Cc1ccc(C(C(=O)NCC2CCCO2)N(Cc2ccccc2)C(=O)c2ccc(-c3ccccc3)[nH]2)o1 (centres undefined),?,8.28µM*,-7.6%,27.2%,-24.4%
Cc1[nH]c(=O)[nH]c(=O)c1/C=N/NC(=O)[C@@H](N)CC(C)C,?,5.22µM*,?,0.4%,50.0%
CC(C)Oc1ccc(C2CC(=O)N(c3cccc(Br)c3)C2=O)cc1 (centres undefined),22.4%,4.8%,5.9%,-1.8%,14.1%
CN(C)c1ccc(NC(=O)CN2CCN(CC(=O)Nc3ccc(Br)cc3)CC2)cc1,.,.,-2.2%,.,.
CC(C)Oc1ccc(S(=O)(=O)N2CCOCC2)cc1NC(=O)c1cccc(S(=O)(=O)N2CCCC2)c1,.,.,.,.,0.7%[11.6 µM]
O=c1[nH]cc(COCC(F)CCl)c(=O)[nH]1 (centres undefined),8.2%,-7.5%,18.4%,-0.5%,8.4%
COc1ccc(N2CCN(C(=O)NC34CC5CC(CC(C5)C3)C4)CC2)cc1,5.22µM*,.,-15.6%,-8.3%,-10.1%
CSc1nnc(Cc2sc(-c3ccccc3)nc2-c2ccccc2)o1,0.2%,.,-0.1%,0.1%,6.8%

# High-throughput results (PubChem BioAssay)
